Results from PubChem BioAssay AID485 (The Scripps Research Institute Molecular Screening Center, 2006).
The campaign covered roughly 170,000 compounds. About 460 (0.27%) were called active.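 Rule for the calls: active = inhibition above the plate cutoff, the mean inhibition of test wells on that plate plus 3 SD (cut at about 28% in these data); inactive = the rest.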 The full list was thinned out, with actives kept by preference.

molecular target: Sphingosine 1-phosphate receptor 3 (Homo sapiens) (UniProt Q99500); experiment: S1P3 receptor antagonists, primary screen, cell-based (AID 485); conditions: CHO S1P3 NFAT-BLA reporter, FRET fluorescence, antagonist mode; at 4.98 µM; active compounds read high;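 note: cells challenged with S1P at its EC80 of 0.8 µM; blue over green emission ratio from cleaved BLA substrate after 4 h stimulation; 0% = S1P-stimulated wells and 100% = unstimulated DMSO-only wells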
Sequence (Q99500 whole entry, looked up): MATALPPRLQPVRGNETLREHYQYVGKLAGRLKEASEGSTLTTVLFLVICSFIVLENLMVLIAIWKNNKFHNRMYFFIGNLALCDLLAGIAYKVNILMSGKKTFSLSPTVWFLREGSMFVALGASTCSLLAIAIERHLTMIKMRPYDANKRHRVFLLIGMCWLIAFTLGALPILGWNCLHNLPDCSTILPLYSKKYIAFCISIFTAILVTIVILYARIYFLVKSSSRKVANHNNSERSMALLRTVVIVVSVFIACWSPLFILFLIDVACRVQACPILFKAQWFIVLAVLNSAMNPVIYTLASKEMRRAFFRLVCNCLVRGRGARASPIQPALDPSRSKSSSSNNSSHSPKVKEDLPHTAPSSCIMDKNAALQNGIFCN

inhibition, inactive:
CCC(CC)c1nnc(NC(=O)c2nn(C)c(=O)c3ccccc23)s1 -16.1%
CC(C)NC(=O)/C(C#N)=C\c1ccc(N(C)C)c(Br)c1 -16.2%
Nc1nc(SC23CC4CC(CC(C4)C2)C3)ns1 -0.08%
O=C(O)CSCc1nc2ccccc2s1 -27.1%
Cc1ccc(CN(C)CC(=O)Nc2cccc([N+](=O)[O-])c2)o1 -19.1%
CSCCNCc1cn(-c2ccc(F)cc2F)nc1-c1ccccc1C -21.2%
CCOC(=O)C1=C(C)NC(C)=C(C(=O)OCC)C1c1ccccn1 -28.6%
OC1CCCN(c2ncnc3c2nnn3Cc2c(F)cccc2Cl)C1 (centres undefined) -7.85%
COc1cccc(OC)c1C(=O)NC(=S)NCc1ccco1 -6.79%
C=CCC(Nc1ccccc1)c1cccc(OC)c1OC (centres undefined) 3.89%
CC(C)C(=O)Nc1ccc2oc(=O)ccc2c1 -11.4%
CCc1ccc(Nc2nnc(SCC(=O)c3ccc4c(c3)NC(=O)CO4)s2)cc1 -5.18%
CCN(CC)CCN(C(=O)c1ccc(N2C(=O)CCC2=O)cc1)c1nc2cc3c(cc2s1)OCO3 -4.37%
O=C(/C=C/c1ccc(Cl)cc1)Nc1ccc(S(=O)(=O)Nc2ncccn2)cc1 -1.53%
COC(=O)c1c(NC(C)=O)sc(C(=O)Nc2ccccc2OC)c1C 6.94%
CCN(CC)c1ccc2c(Nc3ccccc3)c(C=O)c(=O)oc2c1 6.07%
CS(=O)(=O)c1ccc2nc(NC(=O)c3ccc(N4CCCC4=O)cc3)sc2c1 -4.82%
COc1ccc(C)cc1NC(=O)c1ccc(-c2ccc(C(C)=O)cc2)o1 -2.68%
O=C(N/N=C/c1ccc([N+](=O)[O-])o1)c1cccc(S(=O)(=O)N2CCOCC2)c1 8.39%
CCOC(=O)CN(C(=O)COc1nc(-c2ccccc2)cc(C)c1C#N)c1ccc(F)cc1 -12.8%
COc1cc2c(cc1O)[C@H](Cc1ccc(Oc3cc(C[C@@H]4NCCc5cc(OC)c(O)cc54)ccc3O)cc1)NCC2 -12.9%
C=CCSc1nnc(NC(=O)c2ccc(NC(C)=O)cc2)s1 -1.45%
Cc1c(NC(=O)C(=O)N/N=C/c2cccs2)c(=O)n(-c2ccccc2)n1C -2.98%
O=C(NCCc1c[nH]c2ccccc12)C(=O)NCC1CCCO1 (centres undefined) -20.2%
C=CCN(c1ccccc1C(=O)NCC(=O)OCC)S(=O)(=O)c1ccc(C)cc1 3.85%
COc1ccc(/C=C/CN2CCCC(C(=O)c3cc(F)ccc3F)C2)cc1 (centres undefined) -10.6%
CCCN(c1ccc(C)cc1)c1nc(=O)c2cccnc2s1 -4.79%
Cc1ccc(S(=O)(=O)N(CC(=O)NN=C2CCN(C)CC2)c2ccc(F)cc2)cc1 4.23%
CN1C(=O)/C(=N/OC(=O)c2ccccc2Br)c2ccccc21 -12.3%
CCN(CCn1cccn1)Cc1cn[nH]c1-c1ccc(OC)cc1F -12.8%
CC1CCN(C(=S)c2cccc([N+](=O)[O-])c2)CC1 -0.25%
CC/C(=N\NC(=S)NC(C)C)c1ccc(OC(F)F)cc1 0.35%
COc1ccccc1C1CCN(C(=S)Nc2ccc(Br)cc2)CC1 7.17%
O=C(CN1CCCCC1)Nc1ccccc1Cl -9.78%
COc1ccccc1NC(=O)C1=C(C)NC(=O)NC1c1ccc(C)s1 (centres undefined) 1.95%
O=C(NCc1cccnc1)C(=O)Nc1nc(-c2ccccc2)cs1 10.3%
CC(NCc1ccccc1OC1CCCC1)c1ccccc1 (centres undefined) 3.22%
C/C(=N\OC(=O)c1ccccc1)c1c(C)nc2cc(C)ccn12 -11.2%
O=C(NNS(=O)(=O)Cc1ccccc1)c1ccc([N+](=O)[O-])cc1 -6.72%
COc1ccc(F)cc1S(=O)(=O)N1CCCCC1 17.2%
CCC(C)(C)NC(=O)CN(Cc1cccs1)C(=O)CNS(=O)(=O)c1ccc(F)cc1 -2.83%
Nc1cc(C(F)(F)F)ccc1N1CCOCC1 8.92%
O=[N+]([O-])c1ccc(F)cc1Oc1nc(-c2cccnc2)nc2ccccc12 4.41%
COc1ccc(C)cc1NC(=O)C(OC(=O)c1cccc(S(=O)(=O)N(C)c2ccccc2)c1)c1ccccc1 (centres undefined) -3.14%
C=CCN1CC(C)/C(=N\O)CC1C (centres undefined) -3.95%
Cc1c(CN2CCCCC2)c(O)n(CCO)c(=O)c1C#N -12.4%
O=C(CCNc1n[nH]c(=O)[nH]c1=O)N/N=C\c1ccc(Br)cc1 7.68%
CCN(CC(=O)Nc1cccc(S(N)(=O)=O)c1)Cc1nc2ccccc2c(=O)[nH]1 19.8%
Cc1nc2ccccn2c1C(=O)NN=C1CCN(C)CC1 5.25%
CC(C)N(Cc1ccccc1)C(=O)COC(=O)c1cnccn1 -8.02%
CCOC(=O)c1ccc(N=C2SC(C(=O)NC)CC(=O)N2CCc2ccccc2)cc1 (centres undefined) -0.92%
COC(=O)N(NC(=O)C(O)(C(C)C)C(C)C)c1ccccc1 11%
Cc1ccc(NC(=O)C/C(N)=N/O)cc1Cl -2.94%
CN(C)/C=C(/C(=O)c1ccc(Cl)c(Cl)c1)c1nnnn1-c1ccccc1 1.6%
C/C(CC(=O)Nc1cccc(C(F)(F)F)c1)=N\NC(=O)C(=O)NCC(C)C -5.61%
CCn1c(=O)c([N+](=O)[O-])c(NCc2ccc3c(c2)OCO3)c2ccccc21 -5.99%
Cn1c(C(=O)O)ccc1S(=O)(=O)N(Cc1ccccc1)Cc1ccccc1 3.65%
CCOC(=O)C1=C(C)NC(=O)NC1c1ccccc1 (centres undefined) -9.13%
O=C(Nc1ccc2oc(-c3ccccc3F)nc2c1)c1ccco1 -11.6%
CC1=CC2=NC(=O)/C(=C/c3coc4ccccc4c3=O)C(=N)N2O1 -5.98%
O=C(Nc1ccc(N2CCOCC2)nc1)c1c(F)cccc1F 6.79%
COC(=O)CSc1nccc(-c2cccs2)n1 -15.2%
COc1ccc(N=C(C)c2sc3ccccc3c2O)cc1 6.44%
O=[N+]([O-])c1cccc(/C([O-])=C(/C(=S)Nc2ccccc2F)[n+]2ccccc2)c1 -11.5%
O=S(=O)([N-]c1nc2ccccc2nc1-[n+]1ccc(Cc2ccccc2)cc1)c1ccc(Br)s1 0.71%
COc1ccc(Cc2cc(-c3ccc(F)cc3)n[nH]c2=O)cc1 16.1%
CC(C)c1cc(NCc2ccccn2)n2c(nc3ccccc32)c1C#N -17.9%
COc1ccccc1C(=O)NNC(=O)c1ccc(NC(=O)c2ccccc2)cc1 -4.89%
Cc1cc(C(C)(C)C)cc(S(=O)(=O)Nc2ccc(C(=O)O)cc2)c1C -12.2%
CCNc1nc(Oc2ccc(C(=O)OC)cc2)nc(N2CCOCC2)n1 -9.79%
O=Cc1ccc(OCc2cn3ccccc3n2)cc1 -13.1%
CCOC(=O)C1=NOC(Cn2cc(C(C)=O)c(=O)[nH]c2=O)C1 (centres undefined) -0.07%
O=C(Nc1ccc(N2CCN(C(=O)c3ccccc3)CC2)c(Cl)c1)c1ncn[nH]1 7.3%
COc1ccc(NC(=S)NCCNC(C)=O)cc1 12.8%
COc1cc2[nH]c(=O)n(Cc3ccc(C(=O)NC4CCN(Cc5ccccc5)CC4)cc3)c(=O)c2cc1OC -15.1%
CCn1c(-c2cccnc2Cl)nc2cc(C)c(C)cc21 -10.7%
COc1cc(OC)cc(/C(N)=N/O)c1 9.29%
COc1cccc(Nc2nnc(SCC(=O)N3CC(=O)Nc4ccccc43)s2)c1 1.32%
COc1ccc(CNC(=O)CCC(=O)Nc2nnc(C(C)C)s2)cc1 -0.16%
COc1ccccc1Nc1nc(N)nc(CSC(=S)N2CCOCC2)n1 3%
Cc1cc(/C=N/NC(=O)c2cccnc2)c(C)n1CC(C)C 4.4%
O=C(NCCCNc1ccc([N+](=O)[O-])cc1Cl)c1ccccc1F -0.7%
CN(C)CCCn1c(SCCN2C(=O)c3ccccc3C2=O)nc2ccccc2c1=O 5.65%
Cc1cccc(C)c1N1CCN(S(=O)(=O)N2CCCCC2)CC1 -28.1%
O=C(CCCl)Nc1ccc(S(=O)(=O)NCc2ccco2)cc1 -8.65%
COc1ccc(C2=NN(c3nc4ccccc4s3)C(=O)C2)cc1 -9.89%

inhibition, active:
Nc1c(C(=O)c2cccs2)sc2nsc(SCCN3CCCCC3)c12 28.7%
CCC(=O)NC(=Nc1nc2ccccc2s1)NC(=O)CC 84.7%
CC[C@H]1CN2CCc3cc(OC)c(OC)cc3[C@@H]2C[C@@H]1C[C@H]1NCCc2cc(OC)c(OC)cc21 97.4%
Cc1cccc(-n2ncc3c(N4CCc5ccccc54)ncnc32)c1 84.3%
Cn1c(-c2ccc(C(=O)c3ccccc3)s2)nc2ccccc21 59.9%
CC(C)Oc1ccccc1C(=O)NC(CO)C(=O)O (centres undefined) 28.6%
COc1ccc(CS(=O)/C(Cl)=C(/Cl)C(=O)Nc2ccc(OC)nc2)cc1 (centres undefined) 56.4%
O=C(Nc1ccccc1Cl)/C(Cl)=C(\Cl)S(=O)c1ccccc1 (centres undefined) 40.8%
